Test results as given in PubChem BioAssay AID1159580 (chemical genetic matrix, 2015).
Values joined by “and” are separate entries in the source; they are usually repeats but may differ in a detail not shown here. Equal values may be shown once. In all, about 5,500 compounds went through this assay and about 2,000 (36%) were called active. Roughly 18% stayed inconclusive and do not appear here. Cut-off read from the data, not from the text of the source: active = normalized growth mostly below about 0.91 (no sharp cut-off); inconclusive = no clear call, values can overlap the other calls; inactive = mostly above about 0.92. Some of the results follow.

Test: chemical genetic growth profiling, strain panel (AID 1159580);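 note: tested at 20 µM; growth read once vehicle control cultures reached saturation at 30 °C; 1 = growth at the plate median or of vehicle wells; lower values mean less growth of the strain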
Details: S. cerevisiae deletion strains, growth OD

Measured: normalized growth

CCCCNC(=O)NS(=O)(=O)c1ccc(C)cc1
inactive: locus YAL013W, strain DEP1, stronger effect = lower value 0.995 | locus YAL021C, strain ccr4, stronger effect = lower value 1.02 | locus YAL026C, strain drs2, stronger effect = lower value 1.01 | locus YAL030W, strain snc1, stronger effect = lower value 1.02 | locus YAL040C, strain CLN3, stronger effect = lower value 0.997 | locus YBL061C, strain skt5, stronger effect = lower value 1.01 | locus YBR009C, strain hhf1, stronger effect = lower value 0.973 | locus YBR021W, strain FUR4, stronger effect = lower value 1.01 | locus YBR023C, strain chs3, stronger effect = lower value 1.02 | locus YBR171W, strain sec66, stronger effect = lower value 1.01 | locus YBR229C, strain ROT2, stronger effect = lower value 0.993 | locus YBR231C, strain swc5, stronger effect = lower value 1.01 | locus YBR279W, strain paf1, stronger effect = lower value 0.995 | locus YCL011C, strain gbp2, stronger effect = lower value 1 | locus YCL016C, strain dcc1, stronger effect = lower value 0.993 | locus YCL029C, strain bik1, stronger effect = lower value 0.979 | locus YCL061C, strain MRC1 (second series), stronger effect = lower value 1 | locus YCL061C, strain MRC1, stronger effect = lower value 1.01 | locus YCL069W, strain vba3, stronger effect = lower value 1.02 | locus YCR088W, strain abp1, stronger effect = lower value 1.02 | locus YDL005C, strain med2, stronger effect = lower value 1.01 | locus YDL035C, strain GPR1, stronger effect = lower value 0.989 | locus YDL040C, strain nat1, stronger effect = lower value 1.01 | locus YDL074C, strain BRE1, stronger effect = lower value 1.02 | locus YDL101C, strain DUN1, stronger effect = lower value 1.01 | locus YDL134C, strain PPH21, stronger effect = lower value 1 | locus YDL185W, strain tfp1, stronger effect = lower value 0.953 | locus YDL192W, strain arf1, stronger effect = lower value 0.97 | locus YDR001C, strain nth1, stronger effect = lower value 1.02 | locus YDR069C, strain doa4, stronger effect = lower value 1.02 | locus YDR101C, strain arx1, stronger effect = lower value 0.994 | locus YDR137W, strain rgp1, stronger effect = lower value 0.978 | locus YDR159W, strain sac3, stronger effect = lower value 0.93 | locus YDR162C, strain NBP2, stronger effect = lower value 0.974 | locus YDR195W, strain ref2 1.01 | locus YDR297W, strain sur2, stronger effect = lower value 1.01 | locus YDR318W, strain mcm21, stronger effect = lower value 0.978 | locus YDR334W, strain swr1, stronger effect = lower value 1.01 | locus YDR335W, strain msn5, stronger effect = lower value 1.01 | locus YDR363W, strain ESC2, stronger effect = lower value 1.01 | locus YDR388W, stronger effect = lower value 0.974 | locus YDR392W, strain spt3, stronger effect = lower value 0.927 | locus YDR502C, strain sam2, stronger effect = lower value 0.985 | locus YEL003W, strain gim4, stronger effect = lower value 1.02 | locus YEL037C, strain rad23, stronger effect = lower value 1.01 | locus YEL061C, strain CIN8 (second series), stronger effect = lower value 1.01 | locus YEL061C, strain CIN8, stronger effect = lower value 0.99 | locus YER002W, strain NOP16, stronger effect = lower value 1 | locus YER015W, strain faa2, stronger effect = lower value 1.01 | locus YER016W, strain bim1, stronger effect = lower value 0.988 | locus YER110C, stronger effect = lower value 0.982 | locus YER111C, strain swi4, stronger effect = lower value 1.02 | locus YER155C, strain BEM2 (second series), stronger effect = lower value 1.04 | locus YER155C, strain BEM2, stronger effect = lower value 0.985 | locus YER167W, strain BCK2, stronger effect = lower value 0.994 | locus YFR010W, strain ubp6, stronger effect = lower value 1.02 | locus YGL078C, strain dbp3, stronger effect = lower value 0.989 | locus YGL086W, strain mad1, stronger effect = lower value 1 | locus YGL167C, strain pmr1, stronger effect = lower value 1.01 | locus YGL173C, strain kem1, stronger effect = lower value 1.03 | locus YGL227W, strain vid30, stronger effect = lower value 1.01 | locus YGL240W, strain doc1, stronger effect = lower value 1.01 | locus YGL248W, strain PDE1, stronger effect = lower value 1 | locus YGL253W, strain hxk2, stronger effect = lower value 1 | locus YGR078C, strain PAC10, stronger effect = lower value 1.01 | locus YGR135W, strain pre9, stronger effect = lower value 0.986 | locus YGR252W, strain gcn5, stronger effect = lower value 1.21 | locus YHR013C, strain ard1, stronger effect = lower value 0.992 | locus YHR027C, strain rpn1, stronger effect = lower value 1 | locus YHR030C, strain SLT2, stronger effect = lower value 0.99 and 0.938 | locus YHR079C, strain IRE1 (second series), stronger effect = lower value 0.98 | locus YHR079C, strain IRE1, stronger effect = lower value 0.964 | locus YHR094C, strain hxt1, stronger effect = lower value 0.979 | locus YHR129C, strain ARP1, stronger effect = lower value 0.996 | locus YHR142W, strain chs7, stronger effect = lower value 1.02 | locus YHR200W, strain rpn10, stronger effect = lower value 0.985 | locus YIL066C, strain RNR3, stronger effect = lower value 0.988 | locus YIL073C, strain SPO22, stronger effect = lower value 0.831 | locus YIL125W, strain kgd1, stronger effect = lower value 0.962 | locus YIR030C, strain dcg1, stronger effect = lower value 0.982 | locus YJL092W, strain hpr5, stronger effect = lower value 1.01 | locus YJL095W, strain BCK1 (second series), stronger effect = lower value 1.02 | locus YJL095W, strain BCK1, stronger effect = lower value 1.01 and 0.954 | locus YJL115W, strain asf1, stronger effect = lower value 1 | locus YJL129C, strain trk1, stronger effect = lower value 1.01 | locus YJL134W, strain LCB3, stronger effect = lower value 0.99 | locus YJL154C, strain vps35, stronger effect = lower value 1.01 | locus YJL164C, strain tpk1, stronger effect = lower value 1 | locus YJL166W, strain qcr8, stronger effect = lower value 1.02 | locus YJL168C, strain set2, stronger effect = lower value 0.981 | locus YJL187C, strain SWE1 (second series), stronger effect = lower value 0.982 | locus YJL187C, strain SWE1, stronger effect = lower value 1.02 | locus YJR043C, strain POL32, stronger effect = lower value 1.02 | locus YJR066W, strain TOR1, stronger effect = lower value 0.92
